The record followed here is PubChem BioAssay (NCI).

Each structure is given as a SMILES string. Compounds without any hit were thinned out: in the full panel of roughly 83,000, 20% have a hit.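 Growth was measured after 48 h exposure to one concentration of compound in 96-well plates. Values under 10 count as active.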 Values without a mark were called inactive. Active and inactive are the calls of the source.

The assay has as its system NCI-H522 lung. Nature of the assay: NCI-60 one-dose screen, 48 h (100 = growth as untreated, 0 = no growth, -100 = all killed). The note with it: 10 µM. On the procedure: Growth inhibition of the NCI-H522 human Non-Small Cell Lung tumor cell line is measured as a screen for anti-cancer activity. Cells are grown in 96 well plates and exposed to the test compound for 48 hours. Compounds are tested at a single concentration, which is 10^-5 M for most compounds. The reported endpoint is percent growth (GI% or GIPRCNT), where numbers from 0 - 100% represent growth inhibition, and numbers from -100% - 0 represent cell death. For example, a value of 40 represents 60% growth inhibition. A value of 0 means no net growth occurred over the course of the experiment. A value of -40 indicates 40% of cells at the beginning of the experiment died by the end of the experiment. A value of -100 means all cells are dead at the end of the experiment.
NCI-60 Human Tumor Cell Lines Screen was performed using the standard one-dose NCI protocol, which is described in more detail at https://dtp.cancer.gov/discovery_development/nci-60/default.htm.
Compounds with GIPRCNT values below 10 were considered active. Activity score was based on GIPRCNT using the following formula: […]
Score is 0 for GIPRCNT values of 100 or above, 50 for GIPRCNT values of 0, and 100 for GIPRCNT values of -100.
`O=C1C(=O)c2ccccc2C(O)=C1CCCc1ccc(Oc2ccccc2)cc1`: the growth was 57.9%.
As for `CCOC(=O)c1c(C)oc2ncnc(Nc3ccc(NC(=O)Nc4cccc(Cl)c4)cc3)c12`, the growth was 57.2%.
The same measure for `O=C1/C(=C\c2cn(-c3nc(N4CCOCC4)nc(N4CCOCC4)n3)c3ccccc23)c2ccccc2N1c1c(Cl)cccc1Cl`: 75.3%; for `CCCNC(=O)Oc1ccc(/C(=C(/CC)Cc2ccccc2)c2ccc(OCCN(CC)CC)cc2)cc1`: 76.8%; for `COc1nc(OC)nc(-c2cc(-c3cc(OC)c(OC)c(OC)c3)no2)n1`: 95.7%.
As to `CC1Cc2cc(F)ccc2-n2cccc21` (stereo not given), the growth was 101%.
In the case of `c1cc[c]([Bi]([c]2ccccc2)[c]2ccccc2)cc1`, the growth is 104%.
Regarding `CCCCCCNC(=O)Oc1ccc(/C(=C(/C)Cc2ccc(OC)cc2)c2ccc(OCCN(C)C)cc2)cc1`, the growth is 60%.
The same measure for `COc1ccccc1CNCCCN1C(=O)c2ccc3c4c(ccc(c24)C1=O)C(=O)N(CCCNCc1ccccc1OC)C3=O`: -90% (active); for `COc1ccc(-c2nc(SCC(C)C)nc(Nc3ccc(C(=O)O)cc3)c2C#N)cc1`: 84.7%.
The same measure for `Cc1ccc(NCc2cn(-c3ccc(C(=O)O)cc3)nc2-c2ccc(C(=O)O)cc2)cc1`: 86.2%; for `COc1cc(OC)c(NC(=O)n2ncc3cc(Nc4ncnc5ccccc45)ccc32)cc1Cl`: 72.1%; for `C/C(=N\Nc1ccc(Cl)cn1)c1ccc2ccccc2n1`: 11.9%.
In the case of `CCC(C)C1NC(=O)C(CC(C)C)NC(=O)C(C)NC(=O)C(C(C)C)NC(=O)C(CCCCN)NC(=O)C(CC(C)C)NC(=O)C(C(C)C)NC(=O)[C@H](C)NC(=O)C(C(C)CC)NC(=O)C(CCCN=C(N)N)NC(=O)C(CCCCN)NC(=O)C(CCCN=C(N)N)NC(=O)C(CCCCN)NC(=O)C([C@H](C)CC)NC(=O)C(CCCCN)NC1=O` (stereo not given in full), the growth was -5.53% (active).
The same measure for `O=C1C(=O)c2ccccc2C(O)=C1CCCc1ccc(C2CCCC2)cc1`: 39.2%.
For `C=C(C)[C@@H]1CC[C@]2(COC(=O)c3ccccc3C(=O)O)CC[C@]3(C)[C@H](CC[C@@H]4[C@@]5(C)CCCNC(C)(C)[C@@H]5CC[C@]43C)[C@@H]12` the value was 78.3%.
For `COC(=O)c1ccc2[nH]c(O)c(C(=Nc3ccc(N(C)C(=O)CN4CCN(C)CC4)cc3)c3cccc(OC)c3)c2c1` the value was 12.1%; for `CC(=N\N=C(N)N)/C(=N/N=C(N)N)c1ccccc1`, 94.4%.
For the compound `CCOC(=O)C1CCCN1C(=O)C1(NC(C)=O)CCCC1` (stereo not given), the growth was 107%.
The same measure for `O=C(Oc1ccccc1)c1ccccc1Cl`: 121%.
For `Oc1ccc2ccccc2c1/C=N\Nc1ccccn1`, the growth was 6.74% (active).
With `CCN(CCO)CCNc1ccc(C)c2sc3cc(OC)ccc3c(=O)c12`, the growth is 62.6%.
For `CCN(CC)CCCC(C)Nc1c(C)cnc2cc(Cl)c(C)cc12` (stereo not given) the value was 82.3%.
For `Cc1c(Cc2ccccc2)c(=O)oc2c(C)c(OCC(=O)n3nc(C#N)cc3N)ccc12` the value was 79.4%.
Turning to `CC1(C)Oc2cc3oc(=O)ccc3cc2C[C@@H]1OCCOS(=O)(=O)c1ccc(C#N)cc1`, the growth is 77.8%.
For `CCCCCCCCCc1cc[n+](CC(=O)c2ccc([N+](=O)[O-])cc2)cc1` the value was -12.9% (active).
For `Cc1ccc(C(=O)Nc2ccc(CN3CCN(C)CC3)c(C(F)(F)F)c2)cc1C#Cc1cncc2ncccc12`, the growth was 2.81% (active).
Consider `CCCCCc1ccnc(CC(=O)c2ccc(OC)cc2)c1`, for which the growth was 66.6%.
For `CC(=O)c1nn(-c2ccc(C)cc2)cc1C(=O)c1cc2c(ccc3ccccc32)oc1=O` the value was 81.5%; for `COC(=O)c1ccc2[nH]c(O)c(C(=Nc3ccc(N(C)C(=O)CN4CCN(C)CC4)cc3)c3ccc([N+](=O)[O-])cc3)c2c1`, 34.3%; for `Nc1cc(N)c2nc(NCCc3ccc(Cl)c(Cl)c3)cnc2c1`, 17.3%.
In the case of `COc1ccc(Oc2[nH]n(C3=Nc4ccccc4Sc4ccccc43)c(=O)c2C#N)cc1`, the growth is 74.9%.
As to `CCN(CC)CCCNc1c2ccc(Cl)cc2nc2ccc(OC)cc12`, the growth was -52% (active).
`O=S(=O)(Cc1cccc2c(CS(=O)(=O)c3ccc(Cl)cc3)cccc12)c1ccc(Cl)cc1`: the growth is 96.4%.
The same measure for `COc1ccc2cnc(N)c(C#Cc3cc(C(=O)Nc4ccc(CN5CCN(C)CC5)c(C(F)(F)F)c4)cnc3C)c2c1`: 69.7%; for `COC(=O)c1ccc2[nH]c(O)c(C(=Nc3ccc(N(C)C(=O)CN4CCN(C)CC4)cc3)c3ccc(CCO)cc3)c2c1`: 33.3%.
The same measure for `C=C(NC(=O)[C@H](C(C)C)N(C)c1cccc2[nH]ccc12)C(=O)OC`: 87.3%; for `COc1cc(N2C(=O)C=CC2=O)ccc1N1C(=O)C=CC1=O`: -59.8% (active); for `CCOC(=O)c1cc(-c2ccc(OC)cc2)[nH]c1NNC(=O)CCOC`: 98%.
For `Clc1ccc(N/N=C/c2ccccn2)nc1` the value was 37.5%.
